Assay results reported in PubChem BioAssay AID1508600 (Functional Genomics Laboratory (NCATS/FGL), 2020).
Hit rate of the full screen: of about 53,000 sequences, about 3,700 (7%) were called active. The sample as a whole holds a higher share of actives than the screen did. Unmarked numbers belong to inactive results.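 Rule for the calls: active = gene knockdowns whose robust z-score for IL-1 alpha signal is at least 2 or at most -2, so actives lie on both sides; inactive = the rest.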

Assay: Components of the Cytosolic LPS Sensing Pathway: Gene Identification via Genome-wide siRNA Screen;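 note: robust z of the log signal after scaling to non-targeting control siRNA wells of the plate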
Details: RAW264.7 macrophages, IL-1a HTRF, actives lie on both sides, screened at 100 nM (by protocol), cells primed 5 h with Pam3CSK4 first
Summary of the method: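 Mouse macrophage line RAW264.7 is transfected with siRNA (100 nM final), grown 48h, primed with TLR ligand Pam3CSK4 5 h and given intracellular LipidA 24 h. IL-1a in supernatant is read by HTRF and viability by luminescence.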

Row | Sequence | z-score
1 | GCGAAAUCUUUGUCACUAATT against Sertad4 | -0.201
2 | GGCGAACACCAUGAAAAGGTT against Lin7b | 0.794
3 | GGAUGCUUGUGGACCUGUGTT against Olfr1123 | 1.14
4 | GGAUCUUGAUCCACAUCUCTT against Padi6 | -2.47 (active)
5 | GGCCAAAUGAAGUCAAAAGTT against Srsf12 | -0.212
6 | GGCAGAAACUAAGAAUGAATT against Mx1 | -0.292
7 | CCCUCAGAUUCAAAAAGUGTT against Krt1 | 0.233
8 | GGAUCUAUGGGUAUCCUGCTT against Adam1a | -1.8
9 | GGACUGUCCUCCAAUUUGCTT against Nat8f3 | -2.6 (active)
10 | CCUAGUCAUAUUCUACAGUTT against Iqca1l | 0.77
11 | CGACCUAUUAGAGAGCAACTT against Zfp248 | 2.58 (active)
12 | GCUUGUCAAGUUUGUGAGCTT against Sec14l4 | -0.0652
13 | GCCUAUGCAGCUCUCUCUGTT against Acat3 | 0.772
14 | GGUAGAAAACAUAAAUGGUTT against Sec16a | 1.71
15 | GCGCAGUCAGACCAUAUAUTT against Fbxl5 | -0.874
16 | GCACAAAUAAAGAUAAGAGTT against Uox | -0.178
17 | GCACCUGAGAAGCUCAUUGTT against Chil5 | -1.96
18 | GGUCAUUCACGUCUGCGUUTT against Kcnj8 | -0.292
19 | GGCCUUCAAAUCAUACGCUTT against Ms4a19 | 0.283
20 | GGCAAGUCUAAAAUACAUUTT against St6galnac4 | -0.439
21 | GGCUUUUAUAGCUAAGGUUTT against Spc25 | -2.18 (active)
22 | GCAUCGCAUAUUGGAAUGCTT against Lim2 | 0.366
23 | GGAGGCUGUCUGUCUAAUATT against Trim39 | 0.25
24 | GGUGAUUGUCAAGAUUAUGTT against Olfr651 | -2.1 (active)
25 | GGUGACUGAAAUCAAACACTT against Il9r | -1.71
26 | GGAAUCAGGAAUGCUACUUTT against Tsr1 | 0.216
27 | GGUAUCUACACCAAACUUATT against Klk1b5 | 0.685
28 | GGUAAUGGCUCACUUAAUATT against Malt1 | -0.427
29 | GCUUCCUCUUAUCAUAUAATT against Rgs13 | -0.119
30 | CCGACGGAUAGCUUGGAUGTT against Fgb | -0.214
